A selection: hits, their analogues and other compounds. The true share with any hit is near 28%.
CYP2C19 activ: activators of human cytochrome P450 2C19; P33261; recombinant CYP2C19, luciferin-H EGE luminescence; hits give high values; 0 = fully inhibited enzyme, 1 = untreated enzyme; activation factor at 5 µM; 96,000 tested, under 10 active; AID 1025;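 active = activation factor of at least 2 at 5 µM in the primary screen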;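 note: 0 = wells with 2.5 mM tranylcypromine and 1 = vehicle-only wells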
CYP2C19 inh: inhibitors of human CYP2C19. hit rate 21% among 96,000. P33261. inhibition, % at 5 µM. AID 778. CYP2C19 Supersomes, luciferin-H EGE luminescence, 30 min;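 active = CYP2C19 inhibition above a set limit at 5 µM in the primary screen, cut at about 50% in these data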;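 note: plate controls were negative control wells for no effect and 2.5 mM tranylcypromine positive control for full effect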
CD11b adhes enh: increases human CD11b/CD18 adhesion to fibrinogen; AID 1499; K562 CD11b/CD18 adhesion to fibrinogen, ATPlite luminescence; hit rate 0.07% among 93,000; P05107+P11215; activation, % at 10 µM;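 active = 10 µM primary screen giving 50% or more activity, confirmed by 40% or more on retest at that dose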
CD11b adhes inh: inhibitors of human CD11b/CD18 binding to fibrinogen | hit rate 0.54% among 93,000 | AID 1497 | K562 CD11b/CD18 adhesion to fibrinogen, ATPlite luminescence; Mn2+ added to activate the integrin | P05107+P11215 | inhibition, % at 10 µM;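 active = primary inhibition of 50% or more at 10 µM, then 40% or more on retest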
CYP2C9 activ: increases human cytochrome P450 2C9 activity | hit rate 1.4% among 96,000 | recombinant CYP2C9, luciferin-H conversion, luminescence; hits give high values; factor 1 = untreated enzyme, 0 = blocked | activation factor at 5 µM | P11712;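 active = activation factor of 2 or more for CYP2C9 at a 5 µM dose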;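 note: 0 = sulfaphenazole-blocked wells and 1 = vehicle-only wells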
Target sequence (P11712 whole entry, looked up): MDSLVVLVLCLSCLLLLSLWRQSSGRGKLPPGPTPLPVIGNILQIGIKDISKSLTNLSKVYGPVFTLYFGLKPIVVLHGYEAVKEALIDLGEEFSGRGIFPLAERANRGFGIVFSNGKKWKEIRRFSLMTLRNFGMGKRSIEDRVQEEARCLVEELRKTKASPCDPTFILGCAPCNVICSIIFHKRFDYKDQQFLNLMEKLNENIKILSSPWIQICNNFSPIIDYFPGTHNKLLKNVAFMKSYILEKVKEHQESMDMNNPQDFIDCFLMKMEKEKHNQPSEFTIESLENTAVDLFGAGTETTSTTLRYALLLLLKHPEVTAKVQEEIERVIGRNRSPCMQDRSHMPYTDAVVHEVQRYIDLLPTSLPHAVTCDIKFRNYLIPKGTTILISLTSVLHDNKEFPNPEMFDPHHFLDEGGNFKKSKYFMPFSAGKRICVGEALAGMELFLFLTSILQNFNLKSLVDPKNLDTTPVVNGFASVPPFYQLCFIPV
CYP2C9 inhib: inhibitors of human CYP2C9; P11712; CYP2C9 Supersomes, luciferin-H conversion, luminescence; inhibition, % at 5 µM; hit rate 20% among 96,000; AID 777;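 active = blocking of liver enzyme CYP2C9 beyond about 50% at 5 µM, limit read from the data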
Starred values were filed as active, the others as inactive; x = no result shown.

SMILES | CYP2C19 activ | CYP2C19 inh | CD11b adhes enh | CD11b adhes inh | CYP2C9 activ | CYP2C9 inhib
CCOC(=O)C1=C(C)NC(C)=C(C(=O)OCC)C1C(=O)OCC(=O)N1CCc2ccccc2C1 | 0.4 | 56.3* | 4.4 | -9.0 | 0.2 | 78.9*
CCCCC1CC(CSC(=N)N)OC1=O (stereo not given) | 1 | -2.3 | x | x | 1.2 | -16.0
O=C(Nc1cccnc1)C1CCCN1S(=O)(=O)c1ccc(Cl)c(Cl)c1 (stereo not given) | 0.8 | 15.4 | -1.3 | -7.4 | 0.3 | 69.2*
COc1ccc(N2C(=O)CSC2c2ccc3c(c2)OCO3)c(OC)c1 (stereo not given) | 0.2 | 84.0* | -2.4 | 7.1 | 0.9 | 9.6
CC(c1ccccc1)C1CC(=O)N(C2CCCCC2)C1=O (stereo not given) | 0.7 | 25.2 | -3.7 | -31.0 | 0.9 | 9.6
O=C(Cc1ccccc1[N+](=O)[O-])Nc1ccc2c(c1)OCCO2 | x | x | 1.8 | 16.1 | x | x
COC(=O)CN(Cc1ccccc1)S(=O)(=O)c1ccc(OC)c(OC)c1 | 0.4 | 57.3* | -5.5 | -13.8 | 1.1 | -7.4
O=C(O)CN1CCNCC1 | 0.9 | 5.8 | -2.3 | -8.4 | 1.1 | -5.0
Cn1nnc2cc(C(=O)NC3CCCCC3)ccc21 | 1 | 2.5 | -0.2 | -20.4 | 1 | -3.8
Cc1ccc(S(=O)(=O)Nc2ccc(Br)cc2/C=N/n2cnnc2)cc1 | 0.5 | 53.6* | -2.5 | 7.3 | 0.4 | 61.9*
CSc1ncc(Cl)c(C(=O)Nc2nnc(SC/C=C/c3ccccc3)s2)n1 | 0.2 | 79.5* | -1.8 | 18.3 | 0 | 98.6*
Cc1cc(C(=O)NCc2ccc3c(c2)OCO3)n(-c2ccccc2)n1 | 0.6 | 43.7 | -3.9 | -18.1 | 0.8 | 21.3
Oc1ccc(C(=S)N2CCCCC2)cc1Cl | 0.2 | 84.7* | -3.6 | -21.2 | 2* | -101.9
CC(C)NC(=O)NC(=O)COC(=O)CCOc1ccccc1 | 1 | 1.5 | -3.4 | 24.2 | 0.9 | 6.4
O=C(CCc1ccccc1)Nc1ccc(NC(=O)c2ccco2)cc1 | 0.3 | 71.1* | -1.2 | 1.8 | 0.2 | 81.5*
Cc1ccc(N(C(C)C(=O)O)S(=O)(=O)c2c(C)n[nH]c2C)cc1 (stereo not given) | 0.9 | 11.1 | 0.8 | -5.4 | 0.8 | 20.3
Cc1c(-c2ccccc2)sc(N)c1C(=O)N1CCOCC1 | 0.1 | 88.4* | -8.8 | 3.2 | 0.1 | 86.5*
COc1ccc(C2C(=O)N(CCc3ccccc3)CC(=O)N2C2CCCC2)cc1 (stereo not given) | 0.8 | 22.3 | x | x | 0.9 | 12.4
O=C(COc1ccccc1F)Nc1ccc(S(=O)(=O)NCc2ccco2)cc1 | 0.8 | 17.2 | -3.7 | 10.0 | 0.5 | 53.1*
CC(C)(C)n1nnnc1C(c1ccc(C#N)cc1)N1CCCC2(CCCCC2)C1 (stereo not given) | 1.1 | -5.5 | 5.5 | -1.0 | 0.8 | 21.1
COc1ccc(N=c2oc3cc(O)ccc3cc2C(=O)NCC2CCCO2)c(OC)c1 (stereo not given) | 1 | 3.0 | 7.1 | -7.1 | 0.8 | 22.8
Cc1ccc(-c2ccc(/C=C3\C(=O)ON=C3c3ccccc3)o2)c([N+](=O)[O-])c1 | 0.8 | 24.2 | x | x | 0 | 100.4*
Clc1ccc(CSc2nnc([C@@H]3CCCN3)o2)cc1Cl | 0 | 99.6* | 0.4 | -15.3 | 0.6 | 35.2
Cc1cc(C)cc(N(CCC(=O)O)S(=O)(=O)c2ccc(Cl)cc2)c1 | x | x | -4.0 | 23.5 | x | x
CC(C)(C)OC(=O)N1CCCC(C(=O)CC#N)C1 (stereo not given) | 0.6 | 37.2 | -0.8 | 1.5 | 0.3 | 66.5*
SMILES | CYP2C19 activ | CYP2C19 inh | CD11b adhes enh | CD11b adhes inh | CYP2C9 activ | CYP2C9 inhib
Cc1cc(C(=O)Nc2c(F)cc(F)cc2Br)c(C)o1 | 1 | 1.4 | 4.0 | -3.4 | 1 | -1.7
COc1ccc(CCCc2nnc(SCC(=O)Nc3ncc(C)s3)o2)cc1 | 0.7 | 32.9 | -4.0 | 1.8 | 0.5 | 48.5
COc1cccc(-n2c(SCC(=O)N3c4ccccc4CC3C)nnc2-c2ccco2)c1 (stereo not given) | 0.2 | 79.6* | 2.8 | -1.6 | 0.1 | 91.9*
O=C(CSc1nccn1-c1ccccc1)c1ccc(Cl)cc1 | 0.3 | 73.5* | x | x | 0.6 | 35.5
O=C(CCn1cnc2ccccc2c1=O)Nc1ccc(S(=O)(=O)N2CCCC2)cc1 | 0.9 | 5.0 | 9.1 | -5.0 | 0.6 | 40.6
O=C1CCCC2=C1C(c1ccncc1)c1c(nc(SCc3ccccc3)[nH]c1=O)N2 (stereo not given) | 0.1 | 87.2* | -2.3 | -7.4 | 0.1 | 90.4*
CCOc1ccc(C2C(C#N)=C(N)Oc3cc(C)n(CCN(C)C)c(=O)c32)cc1OCC (stereo not given) | 1.1 | -7.2 | -0.4 | -8.1 | 0.9 | 12.5
Cc1cc(C(C)(C)C)cc(S(=O)(=O)NCC(=O)O)c1C | 0.9 | 13.9 | 3.0 | 0.2 | 2.3* | -134.5
Cc1ccc(C(=O)Nc2c(C(=O)NCc3ccco3)cnn2-c2ccccc2)cc1 | 0.6 | 37.7 | -3.0 | -18.8 | 0.4 | 55.6*
N#Cc1cccc(NC(=O)CN2NS(=O)(=O)c3ccccc3C2=O)c1 | 0.9 | 10.4 | 2.9 | -38.6 | 0.8 | 17.0
COC(=O)[C@H](CCSC)NC(=O)Nc1ccc(OC)cc1OC | 0.9 | 14.9 | 0.5 | -1.7 | 1.2 | -24.3
CCCCOC(=O)c1ccc(NS(=O)(=O)c2cc(-c3nnnn3CC)ccc2OC)cc1 | 0.9 | 12.2 | -1.5 | -6.5 | 0.3 | 71.2*
C=CCNC(=S)Nc1sc2c(c1C(=O)OCC)CC(C(C)C)OC2 (stereo not given) | 0.8 | 15.3 | -4.1 | 11.5 | 0.9 | 8.8
CCOC(=O)N(CC)OC(=O)Nc1ccc(Cl)cc1 | 0.2 | 77.6* | -4.6 | -2.5 | 0.4 | 57.9*
Cc1cccc(NC(=S)NNC(=O)c2ccco2)c1 | 0.8 | 17.6 | 3.2 | 2.7 | 0.9 | 9.7
O=C1CN(C(=O)COC(=O)c2cccc(OCc3ccccc3)c2)c2ccccc2N1 | x | x | 7.8 | -5.6 | x | x
COC(=O)Cc1ccc(NC(=O)c2ccc(C(C)(C)C)cc2)cc1 | 0.8 | 24.3 | -7.8 | 59.3* | 0.9 | 11.2
COc1cc(-n2ccnc2SC)c(Cl)cc1Cl | 0.5 | 53.6* | x | x | 1 | 4.2
CN1CCN(c2ncnc3c2[nH]c2ccc(F)cc23)CC1 | 0.9 | 9.9 | 0.8 | -8.7 | 0.9 | 9.1
Cc1cc(C)c(S(=O)(=O)NCCCn2ccnc2)c(C)c1 | x | x | 0.1 | -10.4 | x | x

Bioassay records from PubChem.
